Measurements reported in the supplement of paper PMC12339681.
Where a name gives a salt, the structure may show the parent alone.

system: PBMC-derived induced microglia-like cells (piMGLC); assay: synaptosome phagocytic index relative to DMSO control (fraction of DMSO); higher = more phagocytosis; details: concentration: 10 uM (2 uM for compounds listed in Table S2); pretreatment time: 24 h; assay time: 3 h

| SMILES | synaptosome phagocytic index |
| --- | --- |
| C[C@]12C=CC(=O)C=C1CC[C@@H]1[C@@H]2C(=O)C[C@@]2(C)[C@H]1CC[C@]2(O)C(=O)CO [Prednisone] | 0.718 |
| C[C@@H](Nc1nc(N[C@H](C)C(F)(F)F)nc(-c2cccc(Cl)n2)n1)C(F)(F)F [Vorasidenib] | 0.481 |
| COc1cn(-c2ccc(-n3cccn3)cc2F)nc(-c2ccnn2-c2ccccc2)c1=O [Balipodect] | 0.835 |
| COc1ncccc1-c1cnn2ccc(N3CCN(C(=O)OC(C)C)CC3)nc12 | 0.708 |
| CC(C)NCC(O)COc1ccc(CC(N)=O)cc1 (stereo not drawn) [Atenolol] | 0.717 |
| CN(C)CCc1c[nH]c2ccc(CS(=O)(=O)N3CCCC3)cc12 [Almotriptan_(malate)] | 0.882 |
| Cc1cc(NC(=O)Cc2ccc(F)c(Cl)c2)n(C2CCCCC2)n1 | 0.77 |
| COc1ccc2[nH]cc(CCNC(C)=O)c2c1 [Melatonin] | 0.577 |
| C#CCNS(=O)(=O)c1ccc(CCN(Cc2cc(Cl)ccc2OCCC)C(=O)Cc2ccsc2)cc1 | 0.54 |
| CCCc1nc(C)c2c(O)nc(-c3cc(S(=O)(=O)N4CCN(CC)CC4)ccc3OCC)nn12 [Vardenafil_(hydrochloride)] | 1.16 |
| CCOC(=O)C1=C(C)NC(C)=C(C(=O)OC)C1c1cccc(Cl)c1Cl (stereo not drawn) [Felodipine] | 1.04 |
| Cc1ccsc1C(=CCCN1CCC[C@@H](C(=O)O)C1)c1sccc1C [Tiagabine_(hydrochloride)] | 1.28 |
| CNNCc1ccc(C(=O)NC(C)C)cc1 [Procarbazine_(Hydrochloride)] | 1.1 |
